Columns and labels:
Format in all cases: functional
[1] = target: Solute carrier family 2, facilitated glucose transporter member 1 (Homo sapiens) (UniProt P11166); test: ST_JUDE_LEISH: Cytotoxicity at 2uM final concentration against transgenic Leishmania Mexicana promastigotes LmGLUT1 that are glucose transport deficient and complemented with the human glucose transporter GLUT1. Activity is measured by DNA content using SYBR green in vitro
[2] = target: Hexose transporter 1 (Plasmodium falciparum) (UniProt O97467); test: ST_JUDE_LEISH: Cytotoxicity at 2uM final concentration against transgenic Leishmania Mexicana promastigotes LmPfHT that are glucose transport deficient and complemented with the Plasmodium falciparum hexose transporter. Activity is measured by DNA content using SYBR green in vitro
[3] = target: Glucose transporter (Leishmania mexicana) (UniProt O61059); test: ST_JUDE_LEISH: Cytotoxicity at 2uM final concentration against transgenic Leishmania Mexicana promastigotes LmGT2 that are glucose transport deficient and complemented with the L. Mexicana glucose transporter 2. Activity is measured by DNA content using SYBR green in vitro

Chain of Solute carrier family 2, facilitated glucose transporter member 1 (Homo sapiens) (P11166 whole entry): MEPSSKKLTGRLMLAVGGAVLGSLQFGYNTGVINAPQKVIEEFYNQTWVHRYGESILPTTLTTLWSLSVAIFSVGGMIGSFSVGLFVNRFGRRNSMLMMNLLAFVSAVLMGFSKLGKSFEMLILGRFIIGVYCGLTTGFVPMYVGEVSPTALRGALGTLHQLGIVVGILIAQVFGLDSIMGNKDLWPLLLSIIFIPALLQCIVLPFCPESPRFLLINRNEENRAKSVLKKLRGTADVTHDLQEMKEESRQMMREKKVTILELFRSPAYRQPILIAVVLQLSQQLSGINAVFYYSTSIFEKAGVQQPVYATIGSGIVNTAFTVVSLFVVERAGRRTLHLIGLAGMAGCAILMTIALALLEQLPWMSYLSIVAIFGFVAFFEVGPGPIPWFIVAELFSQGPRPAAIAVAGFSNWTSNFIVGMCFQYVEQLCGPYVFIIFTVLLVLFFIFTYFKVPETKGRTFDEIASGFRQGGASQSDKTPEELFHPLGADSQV

Compound `CC[C@H]1CN(Cc2ccccc2Br)CC[C@H]1CCCc1ccnc2ccc(O)cc12` has an inhibition [1] of 3.62%, an inhibition [2] of 5.03% and an inhibition [3] of 2.43%.
Work on `O=C(Nc1ccc(-c2cccc(-c3nc4ccccc4[nH]3)c2)cc1)NC1CC1c1ccccc1` (stereo unspecified) yielded an inhibition [1] of 1.87%, an inhibition [2] of 1.77% and an inhibition [3] of -0.17%.
Work on `C=C(NC(=O)c1cc(C)cc(C)c1)C(=O)OC` yielded an inhibition [1] of 0.48%, an inhibition [2] of -0.44% and an inhibition [3] of 0.67%.
Compound `CCCCCCCN1CC[C@@H](CCCc2ccnc3ccc(OC)cc23)[C@@H](CNC)C1` has an inhibition [1] of 0.83%, an inhibition [2] of -1.11% and an inhibition [3] of -0.87%.
Compound `Cc1nnc2c(NC(=O)NC3CCCC3)cc3cc(-c4ccc(CN5CCCCC5)cc4)ccc3n12` has an inhibition [1] of 1.79%, an inhibition [2] of 1.94% and an inhibition [3] of 0.13%.
`Cc1cccc2nc(-c3cccc(-c4ccc(NC(=O)C5CC(=O)Nc6ccccc65)cc4)c3)[nH]c12` (stereo unspecified) was tested, and the inhibition [1] was 2.47%, the inhibition [2] was 3.87% and the inhibition [3] was 0.15%.
Work on `COc1ccccc1C(=O)Nc1cccc(N2CCC(NCc3ccc(-n4cccn4)cc3)CC2)c1` yielded an inhibition [1] of 9.93%, an inhibition [2] of 10.7% and an inhibition [3] of 5.84%.
Work on `COc1cc(C(=O)NC2CC(C)(C)NC(C)(C)C2)ccc1-c1cc2cc(Cl)c(Cl)cc2[nH]1` yielded an inhibition [1] of 1.69%, an inhibition [2] of -0.26% and an inhibition [3] of 2.02%.
Compound `COc1ccc(Cl)cc1N1CCN(CCCNC(=O)c2ccc(-c3nc4cc(Cl)c(F)cc4[nH]3)cc2)CC1` has an inhibition [1] of 2.81%, an inhibition [2] of 2.7% and an inhibition [3] of 3.92%.
`COc1cc2nc(Nc3ccc(Oc4ccccc4)cc3)nc(Nc3ccc(Oc4ccccc4)cc3)c2cc1OC` was tested, and the inhibition [1] was 6.52%, the inhibition [2] was 3.92% and the inhibition [3] was 6.04%.
For `COc1cccc2c1CCN(CCN1CCC(CNC(=O)c3ccc(-c4ccc(C#N)cc4)cc3)CC1)C2`, the inhibition [1] was 7.68%, the inhibition [2] was 3.84% and the inhibition [3] was 1.38%.
`N#Cc1ccc(N2C[C@@H](OCc3ccccc3)C[C@H]2C(=O)NCCC(c2ccccc2)c2ccccc2)c2ccccc12` showed an inhibition [1] of 5.42%, an inhibition [2] of 4.29% and an inhibition [3] of 3.78%.
Compound `COc1ccc(OC)c(-c2ccc(=O)n(CC(=O)Nc3cccc4ccccc34)n2)c1` has an inhibition [1] of 12.4%, an inhibition [2] of 11.6% and an inhibition [3] of 6.44%.
`Cc1cccc(NC(=S)NC2CCN(CCCCCNC(=O)/C=C/c3ccc(Cl)c(Cl)c3)CC2)c1` showed an inhibition [1] of 0.27%, an inhibition [2] of 1.13% and an inhibition [3] of 0.99%.
In the case of `CCCNCc1ccc(-c2ccc(CN(CCOC)C(=O)c3nn(-c4ccccc4)nc3C)cc2)nc1`, the inhibition [1] is reported as 4.16%, the inhibition [2] is reported as 1.87% and the inhibition [3] is reported as 1%.
`c1cc(CN2CCC(CCN3CCCCC3)CC2)cc(-c2cccc(-c3nc4ccccc4[nH]3)c2)c1` was tested, and the inhibition [1] was 2.17%, the inhibition [2] was 2.55% and the inhibition [3] was 3.39%.
`CCNc1cc(C(=O)N[C@@H](Cc2ccccc2)[C@H](O)CNC2(C(C)C)CCC2)cc(N2CCCCS2(=O)=O)c1` gave an inhibition [1] of -0.22%, an inhibition [2] of 0.75% and an inhibition [3] of -2.45%.
`CCOc1cc(C(=O)N[C@@H](Cc2ccccc2)[C@H](O)CNC(C)(C)c2cccc(OC)c2)cc(N2CCCS2(=O)=O)c1` showed an inhibition [1] of 2.48%, an inhibition [2] of -0.71% and an inhibition [3] of 0.74%.
With `FC(F)(F)c1ccc2[nH]c(-c3cccc(-c4ccc(CNCc5ccccc5)cc4)c3)nc2c1` the inhibition [1] was -0.08%, the inhibition [2] was -1.13% and the inhibition [3] was -0.47%.
`CCOc1cc(C)ccc1C1CCN(CCCCNC(=O)c2cccc(-c3ccc(C(F)(F)F)cc3)c2)CC1` showed an inhibition [1] of 1.54%, an inhibition [2] of 2.27% and an inhibition [3] of 2.69%.
`O=S(=O)(Nc1cccc(CCN2CCC(N3CCCCC3)CC2)c1)c1cccc2ccccc12` showed an inhibition [1] of 4.59%, an inhibition [2] of 2.76% and an inhibition [3] of 3.28%.
`O=C(Nc1ccc(F)cc1)NC1CCN(CCCCCNC(=O)C2CC2c2ccc(Cl)c(Cl)c2)CC1` (stereo unspecified) was tested, and the inhibition [1] was 1.84%, the inhibition [2] was 1.54% and the inhibition [3] was 2.31%.
`CN(C)Cc1ccc2nc(-c3cccc(Cc4cc(Cl)ccc4OCc4ccc(Cl)cc4F)n3)[nH]c2c1` showed an inhibition [1] of -0.36%, an inhibition [2] of -0.21% and an inhibition [3] of -1.22%.
Compound `COc1ccc2nccc([C@@H](O)CN3CCC(NC(=O)C(=O)c4c[nH]c5c(C)cccc45)CC3)c2c1` has an inhibition [1] of 0.46%, an inhibition [2] of 0.43% and an inhibition [3] of 0.45%.
Work on `CC(C)Cc1cnc2nc(N)nc(N)c2c1` yielded an inhibition [1] of 1.42%, an inhibition [2] of 2.76% and an inhibition [3] of 1.4%.
Work on `O=C(NCc1ccc(F)cc1)Nc1ccc(-c2cccc(-c3nc4cc(C(F)(F)F)ccc4[nH]3)c2)cc1` yielded an inhibition [1] of 3.93%, an inhibition [2] of 2.38% and an inhibition [3] of -0.05%.
For `CN(C)CCNCc1nc(-c2ccc3c(Nc4ccc(Cl)cc4F)ccnc3c2)cs1`, the inhibition [1] was 9.87%, the inhibition [2] was 8.58% and the inhibition [3] was 10.1%.
With `Clc1cc(Nc2ccnc3ccc(Br)cc23)ccc1Oc1ccc2ccccc2c1Cl` the inhibition [1] was 2.41%, the inhibition [2] was 5.44% and the inhibition [3] was 1.22%.
In the case of `O=C(c1ccccc1[N+](=O)[O-])N(Cc1ccccc1)c1ccccn1`, the inhibition [1] is reported as 4.59%, the inhibition [2] is reported as 4.79% and the inhibition [3] is reported as 6.57%.
Compound `CCNCc1cccc(-c2ccc3ccnc(N)c3c2)c1` has an inhibition [1] of 4.49%, an inhibition [2] of 3.12% and an inhibition [3] of 4.03%.
In the case of `CN1CCC(C(=O)Nc2ccc(-c3ccc(-c4nc5ccccc5[nH]4)cc3)cc2)CC1`, the inhibition [1] is reported as 2.95%, the inhibition [2] is reported as 1.48% and the inhibition [3] is reported as 0.83%.
`Oc1c(C=Nn2cnnc2)sc2ccccc12` gave an inhibition [1] of -0.72%, an inhibition [2] of 5.61% and an inhibition [3] of 11.2%.
`CC(C)NCc1ccc(-c2ccc(NC(=O)c3ccc(C#N)cc3)cc2)cc1` was tested, and the inhibition [1] was 3.05%, the inhibition [2] was 3.73% and the inhibition [3] was 4.89%.
For `CSc1ccc(C=CC(=O)NC(=O)c2ccccc2O)cc1`, the inhibition [1] was 1.32%, the inhibition [2] was 2.44% and the inhibition [3] was 1.41%.
Compound `COc1ccc(Cc2cnc(N)nc2N)cc1OCCCOc1ccccc1` has an inhibition [1] of -0.49%, an inhibition [2] of 0.92% and an inhibition [3] of -0.52%.
For `Clc1cccc(CNc2nc(NCCc3c[nH]cn3)nc(NC3CCCCC3)n2)c1`, the inhibition [1] was 3.76%, the inhibition [2] was 3.97% and the inhibition [3] was 2.21%.
In the case of `O=C(C=Cc1cccc(F)c1)NC1CCC(CCN2CCc3ccc(-c4cnccn4)cc3CC2)CC1` (stereo unspecified), the inhibition [1] is reported as 14.4%, the inhibition [2] is reported as 14.2% and the inhibition [3] is reported as 13.1%.
`O=C(CCc1c[nH]cn1)Nc1cccc(-c2ccc(-c3nc4ccccc4[nH]3)s2)c1` showed an inhibition [1] of 2.18%, an inhibition [2] of 4.04% and an inhibition [3] of 1.88%.
Compound `COc1ccc(N2C(=O)c3c(c4ccccc4n3C)C2c2ccccc2O)cc1` (stereo unspecified) has an inhibition [1] of 6.27%, an inhibition [2] of 4.4% and an inhibition [3] of 5.53%.
Work on `O=C(NC1CCN(Cc2ccccc2O)C1)c1cccc(C(F)(F)F)c1` (stereo unspecified) yielded an inhibition [1] of 0.25%, an inhibition [2] of 0.49% and an inhibition [3] of -9.49%.
For `Cc1cccc(-c2cc3cc(Nc4ccnc5cc(-c6nccs6)ccc45)ccc3[nH]2)c1`, the inhibition [1] was 1.71%, the inhibition [2] was -0.37% and the inhibition [3] was 1.12%.
`O=C(Nc1ccccc1)N(Cc1cccc(-c2ccc(CNC3CCCC3)cc2)c1)C1CCN(Cc2ccccc2)CC1` gave an inhibition [1] of 5.58%, an inhibition [2] of 4.72% and an inhibition [3] of 2.99%.
For `O=C(/C=C/c1cccc2c1OCO2)Nc1ccnc2ccncc12`, the inhibition [1] was 1.56%, the inhibition [2] was 1.4% and the inhibition [3] was 1.89%.
Compound `Oc1ccc(CN2CCC(NCc3cccc(C(F)(F)F)c3)CC2)cc1` has an inhibition [1] of 11.3%, an inhibition [2] of 13.7% and an inhibition [3] of 13.7%.
`OC(CNc1ccnc(Nc2ccc(Cl)cc2)n1)c1ccccc1C(F)(F)F` (stereo unspecified) gave an inhibition [1] of 10%, an inhibition [2] of 9.74% and an inhibition [3] of 5.08%.
Compound `COc1ccc2c(=NN=Cc3ccncc3)cc(C)[nH]c2c1` has an inhibition [1] of 4.05%, an inhibition [2] of 3.94% and an inhibition [3] of 3.63%.
With `CCNC(C)(C)CN(Cc1ccc(-c2ccc(C(F)(F)F)cc2)cc1)C(=O)Cn1c(CCc2cccc(F)c2F)nc(=O)c2ccccc21` the inhibition [1] was 3.91%, the inhibition [2] was 3.3% and the inhibition [3] was 2.34%.
For `CCN1CCN(c2cc(C)c3cc(NC(=O)c4cccc(OC)c4)ccc3n2)CC1`, the inhibition [1] was 15.2%, the inhibition [2] was 15.3% and the inhibition [3] was 13.7%.
`Cc1[nH]c(C)c([N+](=O)[O-])c(=O)c1-c1ccc(Oc2ccc(OC(F)(F)F)cc2)cc1` was tested, and the inhibition [1] was 0.69%, the inhibition [2] was 1.27% and the inhibition [3] was 1.41%.
`N#CN1CC[C@@H](NS(=O)(=O)Cc2ccc(Cl)c(Cl)c2)C1` showed an inhibition [1] of 5.72%, an inhibition [2] of 4.08% and an inhibition [3] of 4.15%.
Compound `Cn1cnc2c(Nc3ccncc3)nc(-c3ccc4c(c3)OCO4)nc21` has an inhibition [1] of 8.06%, an inhibition [2] of 6.78% and an inhibition [3] of 3.95%.
Work on `CCOC(=O)c1ccc(NC(=O)Nc2ccc(-c3ccc(-c4nc5ccccc5[nH]4)cc3)cc2)cc1` yielded an inhibition [1] of 3.64%, an inhibition [2] of 3.36% and an inhibition [3] of 3.8%.
